Bioassay records from PubChem BioAssay.
PglD DTNB: PglD (C. jejuni) enzyme inhibition; 360,000 tested, 0.098% active; AID 602405; inhibition, % at 12.5 µM; purified PglD enzyme, DTNB colorimetric CoA detection; in the data active = inhibition above about 16%, passing the limit was not always enough; inconclusive = no clear call, values can overlap the other calls
DENV2 CPE: inhibitors of DENV2 cytopathic effect | DENV2-infected cells, cytopathic effect rescue, plate reader | CPE inhibition, % at 9.99 µM | 350,000 tested, 1.7% active | AID 651640; in the data active = CPE inhibition above about 20%, passing the limit was not always enough; inconclusive = no clear call, values can overlap the other calls; tested in BHK-21 cells;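 also: 0% = median of neutral control wells and 100% = median of positive control wells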
An asterisk follows results filed as active; ? = inconclusive; . = no result shown. Many of the other results were omitted from the sample, so hits are more common in it than they were.

SMILES	PglD DTNB	DENV2 CPE
COc1ccc(S(=O)(=O)N(C)C[C@@H]2OCCCC[C@H](C)Oc3ccc(NC(=O)c4ccccc4)cc3C(=O)N([C@H](C)CO)C[C@@H]2C)cc1	-0.3	44.0*
CS(=O)(=O)N1Cc2cc(C(=O)O)nc(-c3cccc(-c4ccccc4F)c3)c2[C@@H]1CCO	.	5.0
C[C@@H]1CCCCO[C@@H](CN(C)S(=O)(=O)c2ccccc2)[C@@H](C)CN([C@H](C)CO)C(=O)c2cc(NC(=O)Nc3ccccc3)ccc2O1	0.4	65.5*
COc1ccc(NC(=O)Nc2ccc3c(c2)C(=O)N([C@H](C)CO)C[C@@H](C)[C@@H](CN(C)S(=O)(=O)c2ccc(Cl)cc2)OCCCC[C@H](C)O3)cc1	-1.3	40.0*
COc1ccc(S(=O)(=O)N(C)C[C@@H]2OCCCC[C@H](C)Oc3ccc(NC(=O)NC(C)C)cc3C(=O)N([C@@H](C)CO)C[C@H]2C)cc1	2.8	49.2*
CC(C)[C@H](C)NC(=O)N(C)C[C@@H]1OCc2ccccc2-c2c(n(C)c3ccccc23)C(=O)N([C@H](C)CO)C[C@H]1C	6.3	.
CC(C)c1cn(CC[C@@H]2CC[C@H](NS(=O)(=O)Cc3ccccc3)[C@H](CO)O2)nn1	-45.4	?
CO[C@@H]1CN(C)C(=O)c2ccc(NC(=O)c3cccc(F)c3)cc2OC[C@H](C)NC[C@@H]1C	-3.0	23.6*
C[C@H](CO)N1C[C@H](C)[C@H](CN(C)C(=O)CN(C)C)Oc2cc(C#C[C@@H](C)O)ccc2S1(=O)=O	-0.3	8.3
CN(C)CC(=O)N1CC2(C1)[C@@H](c1ccccc1)[C@@H](CO)N2S(=O)(=O)c1ccccc1	.	8.5
COc1ccc(S(=O)(=O)N(C)C[C@H]2OCCCC[C@H](C)Oc3ccc(NC(=O)c4ccccc4)cc3C(=O)N([C@@H](C)CO)C[C@H]2C)cc1	0.6	5.8
C[C@@H]1CCCCO[C@@H](CN(C)C(=O)Nc2ccccc2)[C@@H](C)CN([C@H](C)CO)C(=O)c2cc(NS(C)(=O)=O)ccc2O1	-2.0	-11.6
COc1ccc(NC(=O)Nc2ccc3c(c2)C(=O)N([C@@H](C)CO)C[C@H](C)[C@@H](CN(C)S(=O)(=O)c2ccccc2)OCCCC[C@@H](C)O3)cc1	-2.5	8.0
COCC(=O)N(C)C[C@H]1Oc2ncc(-c3ccccc3F)cc2C(=O)N([C@@H](C)CO)C[C@H]1C	-1.5	.
C[C@H](CO)N1C[C@H](C)[C@H](CN(C)S(=O)(=O)c2ccc(F)cc2)OCCCC[C@H](C)Oc2ccc(NC(=O)Nc3cccc4ccccc34)cc2C1=O	1.6	-3.7
CC=Cc1ccc2n(c1=O)C[C@H]1[C@H](CO)[C@@H](C(=O)NC3CCC3)[C@@H]2N1C(=O)c1cnccn1 (mixture of isomers)	.	-5.3
C[C@@H]1CN([C@@H](C)CO)C(=O)c2cc(NC(=O)Nc3cccc4ccccc34)ccc2O[C@@H](C)CCCCO[C@@H]1CN(C)S(=O)(=O)c1ccc(F)cc1	-1.6	20.8*
C[C@@H]1CN([C@@H](C)CO)C(=O)c2cc(NC(=O)Nc3ccc(F)cc3)ccc2O[C@@H](C)CCCCO[C@H]1CN(C)S(=O)(=O)c1ccccc1	1.2	124.3*
COc1ccc(S(=O)(=O)N(C)C[C@H]2OCCCC[C@H](C)Oc3ccc(NC(=O)Nc4c(C)noc4C)cc3C(=O)N([C@H](C)CO)C[C@@H]2C)cc1	1.7	67.0*
C[C@@H]1CCCCO[C@H](CN(C)S(=O)(=O)c2ccccc2)[C@H](C)CN([C@@H](C)CO)C(=O)c2cc(NC(=O)Nc3ccc(F)cc3)ccc2O1	0.5	-11.7
Cc1ccccc1S(=O)(=O)N1CC[C@@H]2[C@@H](CO)N(C)c3ccc(-c4cccc(F)c4)cc3[C@@H]21	-2.1	44.4*
Cc1noc(C)c1NC(=O)Nc1ccc2c(c1)C(=O)N(C)[C@H]1CC[C@@H](CC(=O)N(C)C)O[C@@H]1CO2	-0.5	-0.9
CN1c2ccc(-c3ccccc3)cc2[C@@H]2[C@@H](CCN2S(=O)(=O)c2ccccc2F)[C@@H]1CO	-1.2	68.2*
COc1ccc(NC(=O)Nc2ccc3c(c2)C(=O)N([C@H](C)CO)C[C@H](C)[C@H](CN(C)S(=O)(=O)c2ccc(Cl)cc2)OCCCC[C@@H](C)O3)cc1	-0.2	?
C[C@@H]1CN([C@@H](C)CO)C(=O)Cc2cc(NC(=O)CCC(F)(F)F)ccc2O[C@H]1CN(C)Cc1ccc(C(=O)O)cc1	.	3.6
SMILES	PglD DTNB	DENV2 CPE
C[C@H]1CCCCO[C@H](CN(C)C(=O)Nc2ccccc2)[C@@H](C)CN([C@@H](C)CO)C(=O)c2cc(NS(=O)(=O)c3ccc(F)cc3)ccc2O1	1.7	-6.5
O=C(C[C@@H]1C=C[C@H](NS(=O)(=O)c2ccc(F)cc2)[C@H](CO)O1)N1CCN(c2ccccc2)CC1	1.5	3.9
C[C@H](CO)N1C[C@H](C)[C@@H](CN(C)S(=O)(=O)c2ccccc2)OCCCC[C@H](C)Oc2ccc(NC(=O)Nc3ccc(F)cc3)cc2C1=O	-2.9	52.2*
C[C@@H]1CCCCO[C@H](CN(C)S(C)(=O)=O)[C@@H](C)CN([C@H](C)CO)C(=O)c2cc(NC(=O)Nc3ccc(F)cc3)ccc2O1	.	-9.1
C[C@H](CO)N1C[C@H](C)[C@H](CN(C)S(=O)(=O)c2ccc(Cl)cc2)OCCCC[C@H](C)Oc2ccc(NC(=O)c3ccccc3)cc2C1=O	-1.7	21.4*
COc1ccc(NC(=O)Nc2ccc3c(c2)C(=O)N([C@@H](C)CO)C[C@@H](C)[C@@H](CN(C)S(=O)(=O)c2ccccc2)OCCCC[C@@H](C)O3)cc1	3.5	66.4*
C[C@H](CO)N1C[C@H](C)[C@@H](CN(C)S(C)(=O)=O)OCCCC[C@H](C)Oc2ccc(NC(=O)Nc3ccc(F)cc3)cc2C1=O	0.6	26.3*
